PAFAH1B3 inh: inhibitors of human PAFAH1B3; inhibition, % at 3.39 µM; Q15102; recombinant PAFAH1B3, FP-rhodamine probe, fluorescence polarization; 340,000 tested, 0.28% active; AID 492972;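 active = inhibition above the screen-wide average of all tested compounds plus 3 SD, cut at about 25% in these data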;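 note: 0% = enzyme with DMSO only and 100% = wells lacking PAFAH1B3 protein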
PAFAH2 inh: PAFAH2 (human) inhibition | inhibition, % at 3.39 µM | recombinant PAFAH2, FP-rhodamine activity probe, fluorescence polarization | AID 492956 | 340,000 tested, 0.99% active | Q99487;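 active = inhibition above the mean over all tested compounds plus 3 SD, cut at about 30% in these data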;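 note: inhibitors block probe labeling of enzyme so polarization drops; 0% = enzyme with DMSO and 100% = wells lacking PAFAH2 protein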
pPAFAH inh: pPAFAH (human) enzyme inhibition; recombinant pPAFAH, FP-rhodamine probe fluorescence polarization; Q13093; AID 463082; inhibition, % at 3.39 µM; 330,000 tested, 1.5% active;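 active = inhibition above the mean inhibition across the screen plus 3 SD, cut at about 25% in these data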;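 note: inhibitors block binding of the rhodamine activity-based probe so polarization drops; 0% = enzyme with DMSO and 100% = wells lacking pPAFAH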
PKA-R1A act: activates the PKA-R1A holoenzyme complex; P00514+P68181; PKA-R1A dissociation, Cy5-IP20 fluorescence polarization; scaled: DMSO 0%, 113 µM cGMP 100%; activation, % at 11.4 µM; 340,000 tested, 0.083% active; AID 504707;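 active = percent activation above the mean of all tested compounds plus 3 SD, cut at about 19% in these data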;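 note: higher means more PKAc released from R1A so a rise in polarization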
PKA-R2B activ: activators of human PKA-R2B complex. P22694+P31323. PKA-R2B holoenzyme dissociation, Cy5-IP20 fluorescence polarization; R2B truncated from residue 108, S112A mutant; 0% DMSO only, 100% 113 µM cGMP. activation, % at 11.4 µM. 340,000 tested, 0.079% active;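 active = activation above a cutoff set at the mean over all compounds plus 3 SD, cut at about 18% in these data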;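 note: higher means more holoenzyme dissociation and a rise in polarization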
Target sequence (P31323 whole entry, looked up, other chains not shown, the tested form may be a part): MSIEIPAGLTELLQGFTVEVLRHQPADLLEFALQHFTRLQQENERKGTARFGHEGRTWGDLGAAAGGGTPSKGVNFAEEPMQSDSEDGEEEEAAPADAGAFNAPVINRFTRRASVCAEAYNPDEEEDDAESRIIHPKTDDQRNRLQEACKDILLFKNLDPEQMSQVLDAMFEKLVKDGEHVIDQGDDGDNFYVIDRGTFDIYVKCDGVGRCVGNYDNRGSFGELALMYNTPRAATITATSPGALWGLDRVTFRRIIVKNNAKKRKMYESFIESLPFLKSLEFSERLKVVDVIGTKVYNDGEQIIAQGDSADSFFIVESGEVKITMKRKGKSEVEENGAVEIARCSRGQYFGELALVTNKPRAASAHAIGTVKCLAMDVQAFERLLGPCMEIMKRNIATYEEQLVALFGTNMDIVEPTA
PAFAH1B2 FP inh: blocks human PAF acetylhydrolase 1b catalytic subunit 2; recombinant PAFAH1B2, FP-rhodamine activity probe, fluorescence polarization; AID 492953; 340,000 tested, 1.2% active; inhibition, % at 3.39 µM; P68402;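 active = inhibition above the mean of all tested compounds plus 3 SD, cut at about 24% in these data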;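 note: 0% = enzyme with DMSO and 100% = wells lacking PAFAH1B2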
* hit, by the source's call; . = no result given. This is a sample that favours compounds with a hit; in the whole collection about 2.6% have one here.

SMILES	PAFAH1B3 inh	PAFAH2 inh	pPAFAH inh	PKA-R1A act	PKA-R2B activ	PAFAH1B2 FP inh
COc1ccc(NS(=O)(=O)c2ccc(Cl)c(NC(=O)c3cccnc3Cl)c2)cc1	0	5	30*	5	-11	2
N#C/C(=N\Nc1cccc(Cl)c1)C(=O)c1ccccc1	-3	22	26*	-9	4	2
O=S(=O)(c1ccc(Cl)cc1)N1CCN(c2ncnc3sccc23)CC1	6	6	-3	-3	-10	16
COc1cccc(N2C(=O)C3CCCN3C2=S)c1 (stereo not drawn)	8	-11	-3	2	3	0
COC(=O)c1sccc1S(=O)(=O)NCc1ccc(S(N)(=O)=O)cc1	10	0	-2	-9	0	-5
N#Cc1ccc(C2=CC(=O)C[C@H](c3ccc(F)cc3)C2)cc1	5	0	3	7	9	-2
CO[C@H]1C=CO[C@@]2(C)Oc3c(C)c(O)c4c(O)c(c(C=NN5CCN(C)CC5)c(O)c4c3C2=O)NC(=O)C(C)=CC=C[C@H](C)[C@H](O)[C@@H](C)[C@@H](O)[C@@H](C)[C@H](OC(C)=O)[C@@H]1C	19	10	31*	-4	7	3
COc1ccc(NC(=O)CN(C)C(=O)C2CCCO2)cc1 (stereo not drawn)	5	10	-1	7	2	5
CSCCC(NS(=O)(=O)c1cccc(C(F)(F)F)c1)C(=O)Nc1ccccc1N1CCCC1 (stereo not drawn)	3	6	10	-1	-15	26*
COc1ccc(S(=O)(=O)Nc2ccc3c(c2)[C@H]2C[C@H](CC(=O)NCC4CC4)O[C@@H](CO)[C@H]2O3)cc1	.	.	.	-1	-6	.
N#CCSc1n[nH]c2nc3c(c(=O)n12)C1(CCCCC1)Cc1ccccc1-3	6	38*	22	2	-4	91*
CCOc1cc(/C=C2\N=C(SCC)SC2=O)cc([N+](=O)[O-])c1OC(C)=O	12	53*	23	-6	-4	24*
Cc1cc(C)cc(OCC(=O)OCC(=O)Nc2ccc(Cl)cn2)c1	-5	-1	17	-2	-10	-2
CC1CCN(S(=O)(=O)c2ccc3c4c2CC(=O)N4CC(C)S3)CC1 (stereo not drawn)	-5	62*	27*	-4	-6	16
O=[N+]([O-])c1cc(C(F)(F)F)ccc1NCCCCNS(=O)(=O)c1ccc2ccccc2c1	7	-13	-6	-8	-18	15
Clc1ccc(COc2cccc(CNCc3ccncc3)c2)cc1	6	6	7	-2	-7	33*
CN(C)c1ccc(NC(=O)c2ccc(COc3cccc(Cl)c3)o2)cc1	5	23	27*	-1	2	4
O=C(CCN1C(=O)/C(=C\C=C\c2ccccc2)SC1=S)Nc1ccccc1C(=O)O	8	9	30*	17	5	5
O=C1SC(SCc2ccccc2Cl)=N/C1=C\c1ccc(C(=O)O)cc1	6	62*	4	-1	6	28*
COc1ccccc1NC(=O)CCc1nnc2ccc(N3CCC4(CC3)OCCO4)nn12	8	1	1	-12	8	3
COc1cccc(/C=C2/Sc3ccc(C(=O)NCCN4CCCC4)cc3NC2=O)c1	3	-8	34*	4	0	-1
COc1cccc(OC)c1CNC(=O)CCSCc1ccccc1F	4	7	6	-9	-6	0
O=C(O)CC(NS(=O)(=O)c1ccc(Br)cc1)c1ccco1 (stereo not drawn)	1	7	0	17	11	28*
Brc1ccc(N/N=C(/N=Nc2nn[nH]n2)c2ccccc2)cc1	23	44*	61*	-4	4	21
CCOc1ccc(/C=C/c2nc(C#N)c(NCCCN(C)C)o2)cc1	9	7	1	7	3	9
SMILES	PAFAH1B3 inh	PAFAH2 inh	pPAFAH inh	PKA-R1A act	PKA-R2B activ	PAFAH1B2 FP inh
N#C/C(=N\Nc1ccc(Cl)cc1)C(=O)c1ccsc1	9	19	33*	-11	-1	9
CC1(C)CC(=O)C=C(C(=O)N2CCCC(C(=O)c3cccc(C(F)(F)F)c3)C2)O1 (stereo not drawn)	0	-7	8	14	-1	0
Oc1[nH]c2ccccc2c1N=Nc1ccccc1	1	-4	1	-12	-15	0
O=S(=O)(NCc1ccccc1)NCc1ccc(Cl)cc1Cl	4	9	2	-5	6	28*
Fc1ccc(-c2csc(N3CCSCC3)n2)cc1	2	9	3	-2	-1	4
O=c1cc(CSc2ccc(S(=O)(=O)N3CCCCC3)cn2)nc2sccn12	9	6	10	4	-4	25*
COc1ccccc1-c1cc(C(=O)NC2CCCC2)no1	-2	4	11	3	4	2
Cc1ccc(CS(=O)(=O)CC(C)(O)c2ccc(Cl)cc2)cc1 (stereo not drawn)	-8	-1	8	-2	-5	27*
CC1(CCC(=O)N2CCCC(Nc3ccc(F)cc3)C2)CC1 (stereo not drawn)	8	2	-4	-2	-8	29*
O=C1S/C(=C\c2ccc(O)c([N+](=O)[O-])c2)C(=O)N1c1ccccc1Cl	21	27	34*	-4	-9	3
O=C(O)CCCN1C(=O)/C(=C\c2ccc(-c3nc4ccccc4s3)o2)SC1=S	25	41*	30*	-12	-17	13
Cc1ccc(/C=N/n2c(-c3ccccc3)n[nH]c2=S)cc1	8	5	9	-4	0	4
COc1ccc(NC(=O)C2CCCN2C(=O)NC2CCCCC2)cc1 (stereo not drawn)	10	1	-6	-1	-5	4
COc1cccc(=O)c2c(C)n(C)c(C)c12	9	10	13	-9	0	5
CS(=O)(=O)c1ccccc1C(=O)Nc1cc(Cl)ccc1-n1cncn1	1	6	-2	-2	4	-3
COc1ccc(NS(=O)(=O)c2cccc(C(=O)NCc3cccnc3)c2)cc1	3	6	27*	2	11	3
O=C(COC(=O)c1cccc(S(=O)(=O)N2CCN(c3ccccc3)CC2)c1)NCc1ccco1	9	15	26*	-4	-1	5

Screens: PubChem, The Scripps Research Institute Molecular Screening Center
